Records with an inconclusive call do not appear. The source made the active and inactive calls. Unless noted, calls follow the shape of the dose curve; as a rule, active = well fitted curve in the direction sought with a large enough effect in the repeat runs; inconclusive = weak or mixed curves; inactive = no such curve, though single readings can be large; an effect the other way counts as inactive or inconclusive. Where a SMILES comes first, the peptide text is derived from it.
Legend:
[1] = target: Peroxisome proliferator-activated receptor gamma (Homo sapiens) (UniProt P37231); experiment: qHTS assay to identify small molecule antagonists of the peroxisome proliferator-activated receptor gamma (PPARg) signaling pathway (AID 743191; calls by dose curve; also: series mostly up to about 63 µM; nearly all actives have a fitted effect of over 30% in size)
Peroxisome proliferator-activated receptor gamma (Homo sapiens), sequence (P37231 whole entry, looked up): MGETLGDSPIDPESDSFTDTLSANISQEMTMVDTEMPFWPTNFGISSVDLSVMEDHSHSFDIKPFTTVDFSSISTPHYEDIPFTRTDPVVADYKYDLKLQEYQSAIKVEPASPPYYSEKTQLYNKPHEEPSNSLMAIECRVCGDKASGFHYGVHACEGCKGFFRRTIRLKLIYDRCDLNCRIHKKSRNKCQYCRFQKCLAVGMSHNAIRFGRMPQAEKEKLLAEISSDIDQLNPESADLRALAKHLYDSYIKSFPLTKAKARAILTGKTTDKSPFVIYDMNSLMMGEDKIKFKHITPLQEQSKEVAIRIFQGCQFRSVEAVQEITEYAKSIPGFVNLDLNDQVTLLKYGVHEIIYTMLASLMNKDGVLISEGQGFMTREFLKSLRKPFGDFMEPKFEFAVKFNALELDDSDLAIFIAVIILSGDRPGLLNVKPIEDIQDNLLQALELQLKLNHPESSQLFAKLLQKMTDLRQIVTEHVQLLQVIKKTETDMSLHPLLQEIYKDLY
In short: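 GeneBLAzer PPARg UAS-bla HEK293H cells carrying a UAS-driven beta-lactamase reporter were plated at 3000 cells/well, preincubated 5 h at 37C, then given compound for 17 h at 37C; LiveBLAzer B/G FRET substrate was read after 1 h at room temperature.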

[2] = qHTS assay to identify small molecule antagonists of the peroxisome proliferator-activated receptor gamma (PPARg) signaling pathway - cell viability counter screen (AID 743194); also: nearly all actives have a fitted effect of over 55% in size
In short: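 PPARg-UAS-bla HEK293H cells were plated, rested 5 h at 37 C, then treated with compounds plus rosiglitazone (50 nM final) for 17 h at 37 C; viability was then read by CellTiter-Glo luminescence after 30 min at room temperature.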

[3] = qHTS assay for small molecule agonists of the antioxidant response element (ARE) signaling pathway (AID 743202; active = well fitted activation curve with a large enough effect in the signal ratio in the repeat runs, not every such curve was filed as active; the % refers to the signal ratio)
In short: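 Steps: seed ARE-bla HepG2 cells (2,000/well); incubate 5 h at 37 C; add compounds by pin tool; incubate 16 h at 37 C; add FRET substrate; read fluorescence after 2 h at RT.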

[4] = qHTS assay for small molecule agonists of the antioxidant response element (ARE) signaling pathway - cell viability counter screen (AID 743203; calls by dose curve; also: nearly all actives have a fitted effect of over 55% in size)
In short: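 Viability counter screen: stably transfected ARE-bla HepG2 line, 16 hrs compound exposure at 37C/5% CO2, ATP-based CellTiter-Glo luminescence measured in the reporter wells.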

[5] = qHTS assay for small molecule activators of the heat shock response signaling pathway - cell viability counter screen (AID 743209); also: nearly all actives have a fitted effect of over 50% in size
In short: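 Viability of HSE-bla HeLa cells is measured with CellTiter-Glo in the wells already used for the reporter read. Compound exposure lasts 5 h at 37 C, and luminescence is read after 30 min at room temperature.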

[6] = system: thyroid hormone receptor (rat, GH3 cells); experiment: qHTS assay to identify small molecule agonists of the thyroid receptor (TR) signaling pathway (AID 743066; calls by dose curve)
[7] = target: Estrogen receptor (Homo sapiens) (UniProt P03372); experiment: qHTS assay to identify small molecule antagonists of the estrogen receptor alpha (ER-alpha) signaling pathway (AID 743069; active = well fitted curve in the direction sought with a large enough effect in the signal ratio in the repeat runs, not every such curve was filed as active; the % refers to the signal ratio)
Estrogen receptor (Homo sapiens), sequence (P03372 whole entry, looked up): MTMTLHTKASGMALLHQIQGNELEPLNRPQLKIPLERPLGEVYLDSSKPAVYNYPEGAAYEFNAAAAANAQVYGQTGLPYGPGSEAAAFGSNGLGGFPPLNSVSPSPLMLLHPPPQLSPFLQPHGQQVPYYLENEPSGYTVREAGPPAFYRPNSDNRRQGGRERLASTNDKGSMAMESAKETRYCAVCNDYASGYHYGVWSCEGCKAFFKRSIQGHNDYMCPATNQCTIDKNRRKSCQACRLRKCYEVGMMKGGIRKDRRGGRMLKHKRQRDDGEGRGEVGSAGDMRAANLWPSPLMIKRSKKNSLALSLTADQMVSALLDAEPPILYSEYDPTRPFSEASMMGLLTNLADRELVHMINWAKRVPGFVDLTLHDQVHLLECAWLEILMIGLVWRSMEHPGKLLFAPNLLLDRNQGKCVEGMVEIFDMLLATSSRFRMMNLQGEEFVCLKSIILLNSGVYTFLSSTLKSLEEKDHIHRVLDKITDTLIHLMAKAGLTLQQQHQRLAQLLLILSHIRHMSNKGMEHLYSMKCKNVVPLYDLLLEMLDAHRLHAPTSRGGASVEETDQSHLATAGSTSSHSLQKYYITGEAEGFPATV
In short: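 Screening used a UAS-driven beta-lactamase reporter integrated into HEK293 cells expressing ER-alpha, stimulated with 17beta-estradiol alongside test compounds over 18 hr at 37C; signal came from LiveBLAzer B/G FRET fluorescence.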

[8] = qHTS assay to identify small molecule antagonists of the estrogen receptor alpha (ER-alpha) signaling pathway - cell viability counter screen (AID 743074; calls by dose curve; also: nearly all actives have a fitted effect of over 45% in size)
[9] = target: Estrogen receptor (Homo sapiens) (UniProt P03372); experiment: qHTS assay to identify small molecule agonists of the estrogen receptor alpha (ER-alpha) signaling pathway (AID 743075; calls by dose curve)
[10] = qHTS assay to identify small molecule antagonists of the estrogen receptor alpha (ER-alpha) signaling pathway using the BG1 cell line (AID 743080; calls by dose curve;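 also: BG1 cells stimulated with 17beta-estradiol alongside compound; series mostly up to about 70 µM; nearly all actives have a fitted effect of over 25% in size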)
In short: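 BG1-Luc-4E2 cells (endogenous full-length ER-alpha, stable 4×ERE-luciferase) were starved 5 days in phenol-red-free medium with 10% charcoal-stripped FBS, plated 24 h, then given compound plus 17beta-estradiol for 21.5 h at 37 C; ONE-Glo luminescence read after 30 min.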

[11] = qHTS assay to identify small molecule antagonists of the estrogen receptor alpha (ER-alpha) signaling pathway using the BG1 cell line - cell viability counter screen (AID 743081);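 also: compound given together with 17beta-estradiol as the ER stimulus; series mostly up to about 70 µM; nearly all actives have a fitted effect of over 45% in size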
Aromatase (Homo sapiens) = Aromatase (Homo sapiens) (UniProt P11511); experiment: qHTS assay to identify aromatase inhibitors (AID 743083); also: series mostly up to about 70 µM; nearly all actives have a fitted effect of over 55% in size
Aromatase (Homo sapiens), sequence (P11511 whole entry, looked up): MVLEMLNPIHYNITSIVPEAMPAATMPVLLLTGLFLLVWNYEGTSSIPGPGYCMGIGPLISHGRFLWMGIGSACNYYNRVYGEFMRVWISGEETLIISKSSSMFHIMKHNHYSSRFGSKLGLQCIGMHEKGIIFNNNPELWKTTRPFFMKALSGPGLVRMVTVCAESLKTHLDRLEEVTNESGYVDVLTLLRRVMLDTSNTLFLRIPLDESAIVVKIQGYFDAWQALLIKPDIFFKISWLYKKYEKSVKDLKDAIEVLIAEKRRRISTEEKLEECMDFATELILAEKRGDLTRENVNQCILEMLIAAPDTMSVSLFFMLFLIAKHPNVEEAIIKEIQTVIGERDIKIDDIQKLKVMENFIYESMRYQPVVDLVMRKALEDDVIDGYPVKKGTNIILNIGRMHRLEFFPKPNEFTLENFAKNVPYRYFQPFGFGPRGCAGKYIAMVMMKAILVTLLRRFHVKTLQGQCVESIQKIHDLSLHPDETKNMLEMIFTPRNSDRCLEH

[12] = qHTS assay to identify aromatase inhibitors - cell viability counter screen (AID 743084);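 also: cells stimulated with testosterone during compound exposure; nearly all actives have a fitted effect of over 55% in size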
[13] = qHTS assay to identify small molecule that activate the aryl hydrocarbon receptor (AhR) signaling pathway - cell viability counter screen (AID 743086);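 also: HepG2 liver cells carrying the AhR DRE luciferase reporter; series mostly up to about 70 µM; nearly all actives have a fitted effect of over 45% in size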
In short: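 HepG2-AhR-luc (HG2L7.5c1) cells, 4000/well, were preincubated 5 h at 37C, exposed to compound in qHTS format for 24 hr at 37C, then given CellTiter-Fluor for 30 min; viability was read as fluorescence in the reporter wells.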

[14] = target: Peroxisome proliferator-activated receptor gamma (Homo sapiens) (UniProt P37231); experiment: qHTS assay to identify small molecule agonists of the peroxisome proliferator-activated receptor gamma (PPARg) signaling pathway (AID 743094; active = well fitted activation curve with a large enough effect in the signal ratio in the repeat runs, not every such curve was filed as active; the % refers to the signal ratio)
In short: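 Reporter activation was scored by fluorescence of cleaved LiveBLAzer B/G substrate (1 h, room temperature) in PPARg-bla HEK293H cells previously treated 17 h at 37C with DMSO-dissolved compounds.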

[15] = qHTS assay for small molecule activators of the heat shock response signaling pathway (AID 743210; active = well fitted activation curve with a large enough effect in the signal ratio in the repeat runs, with a control signal flat, not every such curve was filed as active; the % refers to the signal ratio;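 also: HeLa cells with beta-lactamase reporter driven by heat shock elements; series mostly up to about 63 µM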)
In short: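 Activation of heat shock element-controlled beta-lactamase expression is measured in HeLa cells by LiveBLAzer FRET fluorescence, with compound exposure lasting 5 h at 37 C and substrate loading 2.5 h at room temperature.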

[16] = target: Aryl hydrocarbon receptor (Homo sapiens) (UniProt P35869); experiment: qHTS assay to identify small molecule that activate the aryl hydrocarbon receptor (AhR) signaling pathway (AID 743085);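 also: HG2L7.5c1 human HepG2 liver cells with stably integrated DRE-driven firefly reporter; series mostly up to about 70 µM; nearly all actives have a fitted effect of over 15% in size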
Aryl hydrocarbon receptor (Homo sapiens), sequence (P35869 whole entry, looked up): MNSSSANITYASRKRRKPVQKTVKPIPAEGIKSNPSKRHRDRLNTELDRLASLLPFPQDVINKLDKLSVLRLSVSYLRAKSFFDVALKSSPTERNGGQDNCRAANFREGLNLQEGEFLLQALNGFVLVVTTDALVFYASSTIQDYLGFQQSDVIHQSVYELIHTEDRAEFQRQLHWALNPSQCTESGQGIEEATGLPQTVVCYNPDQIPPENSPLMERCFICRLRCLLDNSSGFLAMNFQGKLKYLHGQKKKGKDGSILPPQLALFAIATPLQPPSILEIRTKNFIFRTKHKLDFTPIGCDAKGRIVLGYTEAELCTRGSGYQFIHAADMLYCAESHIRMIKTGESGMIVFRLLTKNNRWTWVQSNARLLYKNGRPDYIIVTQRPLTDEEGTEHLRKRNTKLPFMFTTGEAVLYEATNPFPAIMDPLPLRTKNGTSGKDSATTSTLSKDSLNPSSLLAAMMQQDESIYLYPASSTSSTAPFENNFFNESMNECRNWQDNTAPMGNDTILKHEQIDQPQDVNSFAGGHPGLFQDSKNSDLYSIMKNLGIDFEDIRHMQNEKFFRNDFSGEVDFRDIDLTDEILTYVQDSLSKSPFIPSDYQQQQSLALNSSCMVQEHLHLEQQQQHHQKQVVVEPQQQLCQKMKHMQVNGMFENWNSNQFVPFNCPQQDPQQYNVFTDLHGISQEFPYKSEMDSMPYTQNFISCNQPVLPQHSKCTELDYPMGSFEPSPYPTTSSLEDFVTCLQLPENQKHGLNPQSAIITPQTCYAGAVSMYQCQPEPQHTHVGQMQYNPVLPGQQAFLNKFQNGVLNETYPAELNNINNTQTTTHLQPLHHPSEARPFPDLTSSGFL
In short: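 Luminescence read-out: ONE-Glo reagent, 30 min at room temperature, in HG2L7.5c1 HepG2 reporter cells treated 24 h at 37C. Viability was measured beforehand by CellTiter-Fluor fluorescence after 30 min at 37C.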

[17] = target: Estrogen receptor (Homo sapiens) (UniProt P03372); experiment: qHTS assay to identify small molecule agonists of the estrogen receptor alpha (ER-alpha) signaling pathway using the BG1 cell line (AID 743079); also: nearly all actives have a fitted effect of over 20% in size
% is scaled to controls: 0 for no effect and ±100 for the full control effect.

CCC(=O)Oc1ccc2c(c1)CC[C@@H]1[C@@H]2CC[C@@]2(C)[C@H]1C[C@@H](OC(=O)CC)[C@@H]2OC(=O)CC
inactive: outcome [1] | outcome [2] | Potency [3] | outcome [4] | Potency [5]

O=C1c2ccccc2C(=O)c2cc(Cl)ccc21
inactive: activation [6] 1.1% [at 8.08 µM] | activity, negative = inhibition [7] -4.44% [at 6.71 µM] | activity, negative = cytotoxicity [8] -11.1% [at 6.72 µM] | activation [9] -3.38% [at 6.71 µM] | activity change, negative = inhibition [10] 1.09% [at 8.47 µM] | activity change, negative = cytotoxicity [11] 5.98% [at 8.47 µM] | activity, negative = inhibition (Aromatase (Homo sapiens)) 23.3% [at 8.47 µM] | activity change, negative = cytotoxicity [12] 7.6% [at 8.47 µM] | viability change, negative = cytotoxic [13] 10.5% [at 8.47 µM] | activation [14] 0.384% [at 7.08 µM] | activity change, negative = cytotoxicity [2] 2.72% [at 5.95 µM] | activation [3] -9.26% [at 8.36 µM] | viability change, negative = cytotoxic [4] -3.86% [at 8.36 µM] | activity change, negative = cytotoxicity [5] 2.51% [at 5.95 µM] | activation [15] -0.0238% [at 5.95 µM]

COc1cc(/C=C/C(N)=O)cc(OC)c1OC
inactive: outcome [2] | Potency [3] | outcome [4] | Potency [5] | outcome [15]

C=Cc1ccc(C(C)(C)C)cc1
inactive: outcome [6] | outcome [8] | Potency [11] | outcome (Aromatase (Homo sapiens)) | Potency [12] | Potency [16] | Potency [13] | Potency [14] | outcome [2] | Potency [3] | Potency [5] | outcome [15]

CC(C)NC(=O)c1ccc(C=O)cc1
inactive: outcome [2] | Potency [5] | outcome [15]

OC1(c2ccc(Cl)cc2)CCNCC1
inactive: outcome [1] | outcome [2] | Potency [3] | outcome [4] | Potency [5] | outcome [15]

NCC1(Cc2noc(=O)[nH]2)CCCCC1
inactive: outcome [7] | outcome [8] | Potency [9] | Potency [17] | Potency [11] | outcome (Aromatase (Homo sapiens)) | Potency [12] | Potency [16] | Potency [13] | Potency [14] | outcome [2] | outcome [4] | Potency [5] | outcome [15]

CCN1CCCC1CN (stereo not given)
inactive: outcome [1] | outcome [2] | outcome [4] | Potency [5]

CC1CC(=O)CC(C)(C)C1 (stereo not given)
inactive: outcome [6] | outcome [7] | outcome [8] | Potency [9] | Potency [17] | outcome [10] | Potency [11] | outcome (Aromatase (Homo sapiens)) | Potency [12] | Potency [16] | Potency [13] | Potency [14] | outcome [2] | Potency [3] | outcome [4] | Potency [5] | outcome [15]

Cc1cc(-c2ccccc2)nnc1NCCN1CCOCC1
inactive: outcome [6] | outcome [7] | outcome [8] | Potency [9] | outcome [10] | Potency [11] | outcome (Aromatase (Homo sapiens)) | Potency [12] | Potency [13] | Potency [14] | outcome [1] | outcome [2] | Potency [3] | Potency [5] | outcome [15]

C/C(=C1\CCOC(=O)S1)N(C=O)Cc1cnc(C)nc1N
inactive: outcome [2] | Potency [3] | outcome [4] | Potency [5] | outcome [15]

CC(=O)N[C@@H](CO)C(=O)N[C@@H](CC(=O)O)C(=O)N[C@@H](CCCCN)C(=O)N1CCC[C@H]1C(=O)O (Ac-SDKP-OH)
inactive: outcome [1] | outcome [2] | Potency [3] | outcome [4] | Potency [5] | outcome [15]

CO/N=C(/C(=O)N[C@@H]1C(=O)N2C(C(=O)[O-])=C(C[n+]3ccn4ncccc43)CS[C@H]12)c1nsc(N)n1
inactive: outcome [7] | outcome [8] | Potency [9] | Potency [17] | Potency [11] | outcome (Aromatase (Homo sapiens)) | Potency [12] | Potency [16] | Potency [13] | Potency [14] | outcome [1] | outcome [2] | Potency [3] | outcome [4] | Potency [5] | outcome [15]

CC(=O)O[C@@H]1CC2CCC1(C)C2(C)C (stereo not given in full)
inactive: outcome [8] | Potency [11] | outcome (Aromatase (Homo sapiens)) | Potency [12] | Potency [16] | Potency [13] | Potency [14] | outcome [1] | outcome [2] | Potency [3] | Potency [5] | outcome [15]

Source: PubChem BioAssay (Tox21)
